Source: PubChem BioAssay
Hits are enriched below; roughly 1.1% of the tested compounds scored in any of these assays.
OPRM1-OPRD1 ag = OPRM1-OPRD1 heterodimerization agonism; cells, luminescence; P35372+P41143; activation, % at 9.3 µM; actives 0.3% (n = 340,000); in the data active = activation above about 18%
Target sequence (P35372 whole entry, looked up): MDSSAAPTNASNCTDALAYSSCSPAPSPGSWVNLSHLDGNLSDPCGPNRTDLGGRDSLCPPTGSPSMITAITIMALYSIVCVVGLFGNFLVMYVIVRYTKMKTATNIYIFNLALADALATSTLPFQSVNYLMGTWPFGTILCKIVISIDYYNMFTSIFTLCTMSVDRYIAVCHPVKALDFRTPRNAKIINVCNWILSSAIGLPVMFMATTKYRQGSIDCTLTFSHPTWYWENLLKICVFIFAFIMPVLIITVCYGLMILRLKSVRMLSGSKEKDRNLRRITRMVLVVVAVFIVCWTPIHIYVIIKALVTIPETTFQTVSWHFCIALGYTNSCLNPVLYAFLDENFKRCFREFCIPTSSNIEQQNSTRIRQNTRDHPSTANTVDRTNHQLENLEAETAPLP
Target sequence (P41143 whole entry, looked up): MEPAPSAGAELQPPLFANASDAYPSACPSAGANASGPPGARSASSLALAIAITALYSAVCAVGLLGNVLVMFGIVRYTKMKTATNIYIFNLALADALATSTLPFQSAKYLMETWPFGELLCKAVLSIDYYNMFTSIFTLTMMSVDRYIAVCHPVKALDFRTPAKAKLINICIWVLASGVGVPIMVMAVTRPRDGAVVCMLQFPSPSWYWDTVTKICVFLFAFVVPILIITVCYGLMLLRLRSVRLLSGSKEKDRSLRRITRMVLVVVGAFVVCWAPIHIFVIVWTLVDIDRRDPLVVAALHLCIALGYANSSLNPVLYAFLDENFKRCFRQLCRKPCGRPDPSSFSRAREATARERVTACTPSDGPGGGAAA
HTR5A inv ctr = inverse agonist of human HTR5A in OPRM1-OPRD1 counter-screen; P47898; HTR5A cell line, luminescence, inverse agonism; inhibition, % at 9.3 µM; actives 0.083% (n = 340,000); in the data active = inhibition mostly above about 23%, no sharp cut-off; inactive = mostly below about 18%
HTR5A ag = activates human HTR5A in OPRM1-OPRD1 agonist counter-screen. P47898. HTR5A agonist assay, luminescence, cell-based. activation, % at 9.3 µM. actives 0.61% (n = 340,000); in the data active = activation mostly above about 9.5%, no sharp cut-off; inactive = mostly below about 7.6%
MOR-DOR inv ag = inverse agonists of human mu-delta opioid receptor heterodimerization | P35372+P41143 | cell-based MOR-DOR heterodimer luminescence, inverse agonism | inhibition, % at 9.3 µM | actives 0.21% (n = 340,000) | AID 504357; in the data active = inhibition above about 22%, passing the limit was not always enough
Each line names hits and unclear results; the compound was inactive in the other large screens.

O=[N+]([O-])c1c(Nc2ccccc2O)cc(Cl)c2nonc12	MOR-DOR inv ag 29
O=C(CN(C(=O)CSc1nc2ccccc2o1)c1ccccc1F)NC1CCCCC1	none
CCOC(=O)C(=O)/C(C#N)=C/Nc1ccccc1	none
Cc1ccc(C(C)C)c(OCc2ccc(C(=O)N/N=C/c3ccc(O)c(O)c3)cc2)c1	HTR5A ag 14
O=C(CCN1C(=O)c2ccccc2C1=O)OCN1C(=O)c2ccccc2C1=O	none
CCCOc1ccc(C(=O)NC(=S)NNC(=O)c2c(-c3ccccc3)noc2C)cc1	HTR5A inv ctr 43.9, MOR-DOR inv ag 46.1
CCN(C(=O)COC(=O)CSc1ccccc1)c1c(N)n(Cc2ccccc2)c(=O)[nH]c1=O	none
Cn1c(=O)c([N+](=O)[O-])c(Cl)c2ccccc21	MOR-DOR inv ag 37.5
NC(=O)c1ccccc1NC(=O)CS(=O)(=O)Cc1ccccc1	HTR5A ag 9.6
CC[C@H](C)Cc1cn([C@@H](CCCCNC(=O)OC(C)(C)C)C(=O)NCCCCCCCCCCC(=O)N2CCN(C(=O)OC(C)(C)C)CC2)nn1	none
COc1cc(C(C)=O)ccc1OCC(=O)Nc1ccc(C)c(S(=O)(=O)N2CCCCCC2)c1	none
C=CCNC(=S)N1CCN(S(=O)(=O)c2ccc(C)cc2)CC1	HTR5A ag 12
CCN(CC)CCOC(=O)C1(c2ccccc2)CCOCC1	HTR5A ag 10.6
O=C(CN(C1CCCCC1)S(=O)(=O)c1ccccc1)NCC1CCCO1 (stereo not drawn)	none
CCn1c(=O)cc(OCC(=O)Nc2cc(C)ccn2)c2ccccc21	none
CC(C)c1nnc(NC(=O)CCC(=O)Nc2ccc(Cl)cc2)s1	none
COc1cc(OC)cc(-c2c(C#Cc3ccsc3)c3cc(-c4ccccc4OC)ccc3n2C)c1	none
O=C(Nc1ccccc1N1CCCCC1)c1ccc(-c2cccc(Cl)c2)o1	none
Cc1ccc(S(=O)(=O)NN=C2C3CC4CC(C3)CC2C4)cc1[N+](=O)[O-]	none
COc1cccc(C(=O)COc2ccc3ccc(=O)oc3c2)c1	HTR5A ag 12
CCOc1ccc(CCNC(=O)c2ccc(F)c(S(=O)(=O)N3CCOCC3)c2)cc1OCC	HTR5A ag 11.2
Cc1cc(=O)c(C(=O)O)c(C)n1-c1ccccc1	none
COc1cc(/C(C)=N/NC(=O)c2ccc(CSc3nncn3C)cc2)cc(OC)c1OC	HTR5A ag 10.4
O=C(CN(C1CCCCC1)S(=O)(=O)c1ccc(F)cc1)NCC1CCCO1 (stereo not drawn)	HTR5A ag 16.8
CCOCCCNc1nc2c(C)cccn2c(=O)c1/C=C1\SC(=S)N(CC(C)C)C1=O	none
CN(CC(=O)Nc1ccc(Cl)cc1F)C1=NS(=O)(=O)c2ccccc21	none
Cc1ccc(OCC(O)Cn2c(=N)n(Cc3ccccc3)c3ccccc32)cc1 (stereo not drawn)	HTR5A ag 12
Cc1ccc(Cl)cc1N1CCN(C(=O)c2noc(C(C)C)c2[N+](=O)[O-])CC1	OPRM1-OPRD1 ag 52, HTR5A ag 42
Cc1cc(C(=O)Nc2ccc(CC(=O)O)cc2)c(C)o1	none
COc1ccc(Oc2nccc(-c3ccccc3)c2C#N)cc1	HTR5A ag 11.4
C=CCN=c1sc(C(=O)OC)cc(=O)n1CC=C	none
COc1ccc(-c2cc(C(=O)OCC(=O)c3ccc(C)c([N+](=O)[O-])c3)c3ccccc3n2)cc1	none
O=C(O)c1ccc(NC2=C(Cl)C(=O)c3ccccc3C2=O)cc1	none
C/C(=N/Nc1ccc([N+](=O)[O-])cc1)c1ccc(C)cc1C	none
O=S(=O)(Nc1ccc(-c2ccc3nncn3n2)cc1)c1ccc(Cl)s1	HTR5A ag 10
CC(=O)Oc1ccc(Cl)cc1CN(C(C)=O)C1CCCCC1	none
Fc1ccccc1NC(=S)N1CCN(Cc2ccc3c(c2)OCO3)CC1	HTR5A ag 12
CSc1ccc(CN2CCN(S(=O)(=O)Cc3ccccc3)CC2)cc1	none
CC(C)(O)c1ccccc1CC[C@@H](SCC1(CC(=O)O)CC1)c1cccc(/C=C/c2ccc3ccc(Cl)cc3n2)c1	none
Cc1cc(OC(=O)c2c(C)cc(OC(=O)c3c(C)cc(O)cc3O)cc2O)cc(O)c1C(=O)O	none
CCN(CC)CCNC(=O)c1cc2c(s1)-c1ccccc1SC2	HTR5A ag 12.8
CCOC(=O)C1=C(COC(=O)c2cc(S(=O)(=O)N3CCOCC3)ccc2F)NC(=O)NC1C (stereo not drawn)	none
O=C(NCc1cccc(F)c1F)C1CCC(=O)N(C2CC2)C1 (stereo not drawn)	HTR5A ag 10
CC1CCCC(NC(=O)Cn2cc(Br)ccc2=O)C1C (stereo not drawn)	none
CCOC(=O)c1c(C)[nH]c(C)c1C(=O)COC(=O)CCc1ccccc1	HTR5A ag 13
CCCCc1c(C)nn(-c2nnc3c4ccccc4n(C)c3n2)c1C	HTR5A ag 12
COc1cccc(CN(C)C(=O)COc2cccc3c2OC(C)(C)C3)c1OC	none
CCOC(=O)/C(=C/c1ccc(OC(F)F)cc1)C1=Nn2c(nnc2-c2ccc(Cl)cc2)SC1	HTR5A ag 8.4
O=C(Nc1ccccc1F)c1ccc(Br)o1	HTR5A ag 13
COc1ccc(C(C(=O)NC2CCCCC2)N(C(=O)CCl)c2ccc(C)cc2)cc1 (stereo not drawn)	OPRM1-OPRD1 ag 24, HTR5A ag 31
Cc1ccc(C)n1-c1sc2c(c1C#N)CCC(C)C2 (stereo not drawn)	HTR5A ag 13
CC(C)(C)/C(O)=C(/C#N)c1nc2ccccc2[nH]1	none
C(=C1c2ccccc2-c2ccccc21)c1ccncc1	HTR5A ag 8.9
Cc1cc(C)n(C(=O)/C(C#N)=N/Nc2cc(Cl)cc(Cl)c2)n1	HTR5A ag 10
O=C(CNC1CCCCCC1)c1cccs1	MOR-DOR inv ag 33
O=C(COC(=O)c1cc(S(=O)(=O)N2CCOCC2)ccc1F)NCc1ccc2c(c1)OCO2	none
Cc1cccc(NC(=O)c2cc(S(=O)(=O)N3CCCCC3)ccc2Cl)n1	none
Cc1ccc(CNC(=O)/C=C/c2ccccc2Cl)cc1	HTR5A ag 11.0
Cc1c(Cl)cccc1NC(=S)NN	none
CC1Nc2ncnc(N3CCN(c4ccccc4)CC3)c2N(Cc2ccc(Br)cc2)C1=O (stereo not drawn)	HTR5A inv ctr 69, MOR-DOR inv ag 71
N=c1n(Cc2ccccc2)c2ccccc2n1CC(O)COc1ccc(Cl)cc1Cl (stereo not drawn)	OPRM1-OPRD1 ag 31, HTR5A ag 31
Cn1c(C(=O)NCc2ccccn2)cc2c(=O)n(C)c3ccccc3c21	HTR5A ag 13.1
Cc1cccc(NC(=O)C2(C)CC3c4ccccc4C2c2ccccc23)c1 (stereo not drawn)	HTR5A ag 10.3
CNC(=S)NNc1nncc2ccccc12	HTR5A ag 12
COc1ccc2c(c1)Sc1ccccc1N2CCN(C)C	OPRM1-OPRD1 ag 19.0
CC12CC3CC(C1)CC(C(=O)NNC(=O)c1ccncc1)(C3)C2	none
CS(=O)(=O)c1ncc(Cl)c(C(=O)Nc2ccc(OC(F)F)cc2)n1	MOR-DOR inv ag 34.5
O=C(Nc1ccc(N2CCN(C(=O)c3ccco3)CC2)c(Cl)c1)c1cc2ccccc2o1	HTR5A ag 14.2
